From PubChem
VACV mCherry inh: qHTS for Stage-Specific Inhibitors of Vaccinia Orthopoxvirus: mCherry Reporter Primary qHTS; AID 720579, 2013; Vaccinia virus mCherry reporter infection, fluorescence; Potency, µM (series often up to 36.5 µM), inactives show top-dose activity change, negative = inhibition, most hits filed as inhibitors; hit rate 0.63% among 310,000; calls by dose curve; tested in A549 cells; further: on the % scale 0 is the no-effect control and ±100 the full control effect; nearly all actives have a fitted effect of over 35% in size
Pf growth 96h: Primary qHTS for delayed death inhibitors of the malarial parasite plastid, 96 hour incubation; P. falciparum luciferase reporter growth, 96 h; hit rate 6.9% among 320,000; Potency, µM (doses to about 28.7 µM), inactives show top-dose activity change, negative = inhibition, hits mostly inhibitors; further: on the % scale 0 is the no-effect control and ±100 the full control effect
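Compounds incubated with erythrocytes infected by luciferase-expressing P. falciparum (2% hematocrit, 0.05% parasitemia final) for 96 hours, 37 C in 5% CO2. Growth inhibition scored as decreased luciferase luminescence.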
Vaccinia Venus: qHTS for Stage-Specific Inhibitors of Vaccinia Orthopoxvirus: Venus Reporter Primary qHTS; Vaccinia virus Venus reporter expression, fluorescence; Potency, µM (doses to about 36.5 µM), for inactives: top-dose activity change, negative = inhibition, usual class: inhibitors; hit rate 0.46% among 330,000; AID 720580, 2013; calls by dose curve; tested in A549 cells; further: on the % scale 0 is the no-effect control and ±100 the full control effect; nearly all actives have a fitted effect of over 30% in size
NS1 inh: qHTS Assay for Inhibitors of Influenza NS1 Protein Function; AID 2326, 2010; Potency, µM (titrated, usually from 46.1 µM), for the others: at the top dose activity, positive = more growth; hit rate 0.4% among 270,000; calls by dose curve; further: actives are rising curves; nearly all actives have a fitted effect of over 50% in size
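Read-out: OD600 growth recovery of NS1-expressing budding yeast. Cells grown overnight at 30C in -URA glucose medium, washed, resuspended and diluted 1:100 in 2% galactose assay medium, pH 6.0. Same strain lacking NS1 served as positive control.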
HCV inh: qHTS Assay for Inhibitors of Hepatitis C Virus (HCV). AID 651820, 2012. hit rate 3.4% among 340,000. Potency, µM (top dose mostly 41.8 µM), inactives show at the highest dose activity change, negative = inhibition, hits mostly inhibitors. Huh7.5.1 HCVcc-Cre infection, luciferase reporter, 44 h; further: on the % scale 0 is the no-effect control and ±100 the full control effect
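Whole-lifecycle infectious HCVcc-Cre system; cells 1,000/well, compound then virus (~0.5 moi) added 4 h after plating, 44 h culture. Luciferase read 15 sec following 15 min substrate incubation, room temp.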
Pf growth 48h: Primary qHTS for delayed death inhibitors of the malarial parasite plastid, 48 hour incubation; Potency, µM (series often up to 28.7 µM), for the others: at the highest dose activity change, negative = inhibition, actives largely listed as inhibitors; AID 504832, 2011; P. falciparum luciferase growth in erythrocytes, 48 h; hit rate 5.9% among 310,000; further: on the % scale 0 is the no-effect control and ±100 the full control effect
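Cell-based growth assay: transgenic P. falciparum expressing firefly luciferase, cultured in red cells within RPMI 1640 containing 0.5% w/v Albumax, 24 mM bicarbonate and gentamycin. A drop in luciferase activity indicates inhibition.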
The depositor's hits bear a star; [ ] = another dose, or the depositor's remark. Rows were chosen to be rich in hits. Some 11% of all compounds tested hit in one or more screens of this group. Unless noted, the call rests on the fitted dose curve; in most records, active means well fitted inhibition curve with a large enough effect; inconclusive means small, poorly fitted or top-dose-only effect, or another doubt; inactive means no such curve, though single readings can be large or run the other way. Potency means the concentration at half of the fitted maximal effect.

How did Cn1c(=O)c2c(nc(NCCc3ccccc3)n2Cc2ccc(F)cc2)n(C)c1=O do in these assays?
VACV mCherry inh: inconclusive; Pf growth 96h: inconclusive; Vaccinia Venus: inconclusive; NS1 inh: -100.7%; HCV inh: inconclusive; Pf growth 48h: 11.7µM*

Results for COC(=O)C(C)Sc1nnc2n(-c3cccc(C)c3)c(=O)c3c4c(sc3n12)CCCC4 (stereo not drawn) ?
VACV mCherry inh: -6.2%; Pf growth 96h: 11.7µM*; Vaccinia Venus: -9.4%; NS1 inh: -4.6%; HCV inh: 7.4%; Pf growth 48h: 10.4µM*

Results for C=CCN(c1ccccc1)S(=O)(=O)c1cc2c(cc1C)NC(=O)CO2 ?
Pf growth 96h: inconclusive; NS1 inh: 10.7%; HCV inh: -14.2%; Pf growth 48h: 3.4%

What do the screens show for `OCC1(Cc2cccc(Cl)c2)CCCN(Cc2cn[nH]c2C2CCCCC2)C1` (stereo not drawn)?
Pf growth 96h: 7.8%; NS1 inh: -0.3%; HCV inh: -1.1%; Pf growth 48h: 11.7µM*

How did Cc1ccc(-c2nn(-c3ccccc3)cc2/C=C(\C#N)C(=O)NCc2ccccc2)cc1 do in these assays?
VACV mCherry inh: inactive; Pf growth 96h: 44.4%; Vaccinia Venus: -5.3%; NS1 inh: 12.4%; HCV inh: 7.9%; Pf growth 48h: 14.1%

How did CCOC(=O)c1ccc(CNCc2ccc(C)cc2)cc1 do in these assays?
VACV mCherry inh: inactive; Pf growth 96h: inconclusive; Vaccinia Venus: -7.8%; NS1 inh: 2.3%; HCV inh: 2.0%; Pf growth 48h: 10.8%

What do the screens show for `COc1cccc(OCC(=O)Nc2ccc(OC)c(OC)c2)c1`?
VACV mCherry inh: -9.8%; Pf growth 96h: 25.1%; Vaccinia Venus: -14.9%; NS1 inh: -10.2%; HCV inh: 0.631µM*; Pf growth 48h: 2.5%

How did CC[C@]12c3[nH]c4cc(-c5ccco5)ccc4c3CCN1C(=O)[C@@H](CC(=O)NCC13CC4CC(CC(C4)C1)C3)C[C@@H]2C(=O)N1CCN(C(=O)c2ccco2)CC1 do in these assays?
VACV mCherry inh: 7.08µM*; Vaccinia Venus: inconclusive; HCV inh: inconclusive

What do the screens show for `Cc1cc(C)n2c(Nc3c(C)cccc3C)c(-c3ccsc3)nc2n1`?
VACV mCherry inh: -10.3%; Vaccinia Venus: -9.7%

How did O=C(NCC1CCN(Cc2cccc(Cl)c2)CC1)C1CCCN(c2ncnc3c2nc2n3CCCCC2)C1 (stereo not drawn) do in these assays?
VACV mCherry inh: -27.0%[7.34 µM]; Pf growth 96h: -18.6%; Vaccinia Venus: -21.0%[7.34 µM]; NS1 inh: -11.9%; HCV inh: inconclusive; Pf growth 48h: inconclusive

Results for COC(=O)C1=CN(c2ccc(Cl)cc2)C=C(C(=O)OC)C1c1ccc([N+](=O)[O-])cc1 ?
VACV mCherry inh: -27.5%; Pf growth 96h: 5.22µM*; Vaccinia Venus: -1.4%; NS1 inh: 4.3%; HCV inh: -27.5%; Pf growth 48h: 13.1µM*

How did Cc1nn(Cc2ccccc2)c(N)c1-c1ccccc1 do in these assays?
Pf growth 96h: -0.1%; Vaccinia Venus: -15.7%; NS1 inh: -13.5%; HCV inh: -15.6%; Pf growth 48h: -5.2%

What do the screens show for `COc1ccc(CN(C)Cc2nc(Cc3cccc(F)c3)no2)c2cccnc12`?
VACV mCherry inh: inconclusive; Pf growth 96h: inconclusive; Vaccinia Venus: inconclusive; NS1 inh: -6.5%; HCV inh: 10µM*; Pf growth 48h: inconclusive

What do the screens show for `c1ccc2[nH]c(CSc3ncnc4c3oc3ccccc34)nc2c1`?
Pf growth 96h: 43.3%; NS1 inh: -115.4%; HCV inh: inconclusive; Pf growth 48h: -6.0%

Results for Cc1cc(C)c2sc(N(CCCN(C)C)C(=O)c3ccc(S(=O)(=O)N(C)C4CCCCC4)cc3)nc2c1 ?
VACV mCherry inh: 14.1µM*; Pf growth 96h: inconclusive; Vaccinia Venus: 12.6µM*; HCV inh: 10µM*; Pf growth 48h: 10.4µM*

What do the screens show for `COC(CN(C(=O)CCl)C(C(=O)NC1CCCCC1)c1ccccc1C)OC` (stereo not drawn)?
VACV mCherry inh: 12.6µM*; Pf growth 96h: inconclusive; Vaccinia Venus: 11.2µM*; NS1 inh: -4.1%; HCV inh: 10µM*; Pf growth 48h: 14.7µM*

What do the screens show for `C/C=C/CSc1nc2c(c(=O)[nH]c(=O)n2C)n1Cc1ccc(C)cc1`?
VACV mCherry inh: 11.7%; Pf growth 96h: inconclusive; Vaccinia Venus: -23.2%; NS1 inh: 7.4%; HCV inh: 4.6%; Pf growth 48h: 13.1µM*

How did CC1(C(=O)Nc2cccc3cccnc23)CCN1C(=O)Cc1ccc(Cl)cc1Cl (stereo not drawn) do in these assays?
VACV mCherry inh: inactive; Vaccinia Venus: 2.2%
